According to PubChem BioAssay (NCATS):
Results filed as inconclusive are left out. A call without a number means that no potency is given here. The source made the active and inactive calls. Calls come from the whole dose curve; as a rule, active = well fitted cell-killing curve with a large enough effect; inconclusive = small, poorly fitted or top-dose-only effect, or effect the other way; inactive = flat fitted curve, though single readings scatter.

Test system: OV90
Experiment: Primary qHTS to identify gynecologic anti-cancer compounds using libraries of approved drugs and bioactive compounds (AID 1345084); note: nearly all actives have a fitted effect of over 55% in size
Conditions: Gynecologic cancer cell panel viability, ATPlite luminescence, 48 h; series mostly up to 57.5 µM
How it was run: (§1)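 Cells, 1,000 per well, were allowed to settle for 16 h at 37 C before compound addition. Five concentrations were tested for 48 h, and viability was read by ATPlite luminescence after 15 min at room temperature.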
Potency is the fitted concentration of half-maximal effect.

SMILES	Potency
O=C(Nc1ccccc1)N1CCN(c2nc(-c3ccccc3)ns2)CC1	inactive
Cc1cc(N2CCOCC2)ccc1Nc1nc(NC2CCCCC2)c2[nH]cnc2n1	inactive
O=C(O)CCc1nccc2c1[nH]c1ccccc12	inactive
O=c1[nH]c2ccc(C#CCN3CCC(Cc4ccccc4)CC3)cc2[nH]1	inactive
COC1=CC(=O)O/C1=C(/OC)[C@@H]1O[C@H]1c1ccccc1	inactive
O=C(Nc1ccc(-c2ccnc(Nc3ccc(N4CCOCC4)cc3)n2)cc1)C1CCCN1 (configuration not stated)	inactive
CCCCC1CCN(CCCN2C(=O)CCc3ccccc32)CC1	inactive
O=C(NCc1cccs1)c1cc2nc(-c3ccco3)cc(C(F)(F)Cl)n2n1	inactive

Test system: PA-1
Experiment: as above
Conditions: Gynecologic cancer cell panel viability, ATPlite luminescence, 48 h; series mostly up to 57.5 µM
How it was run: as §1

SMILES	Potency
O=c1nc(-c2ccccn2)sc2ccccc12	inactive
Cn1cc(-c2ccc3c(c2)CCN3C(=O)Cc2cccc(C(F)(F)F)c2)c2c(N)ncnc21	inactive
COc1ccc(CCCN2CCC(COC(c3ccccc3)c3ccccc3)CC2)cc1	inactive

Test system: SKOV3
Experiment: as above
Conditions: Gynecologic cancer cell panel viability, ATPlite luminescence, 48 h; series mostly up to 57.5 µM
How it was run: as §1

SMILES	Potency	activity change, negative = cytotoxicity
CCn1c(=O)c(-c2ccc(-c3cncs3)cc2Cl)cc2cnc(Nc3ccc(N4CCN(C)CC4)cc3)nc21	inactive	
COC(=O)c1ccc2c(c1)[nH]c1ncnc(NCCCN3CCCCC3)c12	inactive	
CN1CCN(c2ccc(Nc3cc(-c4cccc(-n5ccc6cc(C7CC7)cc(F)c6c5=O)c4CO)cn(C)c3=O)nc2)CC1	inactive	
CNc1nc(Nc2ccc(C(=O)N3CCOCC3)cc2OC)nc2[nH]cc(Cl)c12	inactive	
C=C1CCC2[C@](C)(CCC[C@@]2(C)C=O)[C@H]1CC/C(C)=C/CO (some centres not stated)	inactive	
CC1(CO)CC(O)[C@]2(C(=O)O)CCC34CC3(C=CC3[C@]5(C)C(CC[C@]34C)C(C)(CO)[C@@H](O)[C@H](O)[C@@H]5O)C2C1 (some centres not stated)	inactive	
C/C=C(/C)C(=O)O[C@@H]1C[C@@H](OC(=O)CC(C)C)C2(C)C3C(=O)C=C(C)C2C3C1(C)C (some centres not stated)	inactive	
O=C(NCCCN1CCOCC1)c1cnn2c(-c3ccccc3)cc(-c3ccccc3)nc12	inactive	
Cc1cc(OCCCS(C)(=O)=O)cc(C)c1-c1cccc(COc2ccc3c(c2)OCC3CC(=O)O)c1 (configuration not stated)	inactive	
CC1=C(C(=O)OC2CCCCC2)C(c2ccc([N+](=O)[O-])cc2)C2=C(CC(C)(C)CC2=O)N1 (configuration not stated)	inactive	
CC1(C)CC[C@]2(C(=O)O[C@@H]3O[C@H](CO)[C@@H](O)[C@H](O)[C@H]3O)CC[C@]3(C)C(=CCC4[C@@]5(C)CC[C@H](O[C@@H]6O[C@H](C(=O)O)[C@H](O)[C@H](O)[C@H]6O)C(C)(C)C5CC[C@]43C)[C@@H]2C1 (some centres not stated)	inactive	
CC(=O)c1c(C)cc2cccc(O)c2c1O[C@@H]1O[C@H](CO)[C@@H](O)[C@H](O)[C@H]1O	inactive	
O=C(Nc1ccc(N(Cc2ccsc2)C(=O)Cn2nnc3ccccc32)cc1)C1CC1	inactive	
CNc1cccc(CCOc2ccc3c(c2)CN(CC(F)(F)F)C(=O)[C@H](CC(=O)O)C3)n1	1780 nM (active)	
CC(C)(O)c1ccn2c(-c3ccc(F)c(-c4ccc(F)cc4C#N)c3)cnc2c1F	inactive	
COc1ccc(S(=O)(=O)n2cnc3cc(C)c(C)cc32)cc1	inactive	
C[C@@H]1O[C@@H](O[C@H]2CC[C@@]3(C)C(CC[C@]4(C)C3CC=C3[C@@H]5CC(C)(C)CC[C@]5(C(=O)O[C@@H]5O[C@H](CO)[C@@H](O)[C@H](O)[C@H]5O)CC[C@]34C)[C@]2(C)CO)[C@H](O)[C@H](O[C@@H]2O[C@H](CO)[C@@H](O)[C@H](O)[C@H]2O)[C@H]1O (some centres not stated)		8.14% [at 11.6 µM] (inactive)
CCCOc1ccc(S(=O)(=O)N2CCN(CCO)CC2)cc1-c1nc2c(CCC)cn(CC)c2c(=O)[nH]1	inactive	
CCNc1nc(Nc2cc(F)c(C(=O)N3CCOCC3)cc2OC)ncc1C(F)(F)F	inactive	
CC(=O)O[C@@H]1[C@@H](OC(C)=O)[C@H](C)O[C@@H](O[C@H]2[C@@H]3C=CO[C@@H](O[C@@H]4O[C@H](CO)[C@@H](O)[C@H](O)[C@H]4O)[C@@H]3[C@@]3(CO)O[C@@H]23)[C@@H]1OC(=O)/C=C/c1ccccc1	inactive	
OC(c1ccc(-c2ccc(CN3CCN(Cc4ccncc4)CC3)cc2)c(F)c1)(C(F)(F)F)C(F)(F)F	inactive	
O=C(O)CCc1nccc2c1[nH]c1ccccc12	inactive	
O=c1[nH]c2ccc(C#CCN3CCC(Cc4ccccc4)CC3)cc2[nH]1	inactive	
COC1=CC(=O)O/C1=C(/OC)[C@@H]1O[C@H]1c1ccccc1	inactive	
O=C(Nc1ccc(-c2ccnc(Nc3ccc(N4CCOCC4)cc3)n2)cc1)C1CCCN1 (configuration not stated)	inactive	
CCCCC1CCN(CCCN2C(=O)CCc3ccccc32)CC1	inactive	
O=C(NCc1cccs1)c1cc2nc(-c3ccco3)cc(C(F)(F)Cl)n2n1	inactive	

Test system: Tov-21-G
Experiment: as above
Conditions: Gynecologic cancer cell panel viability, ATPlite luminescence, 48 h; series mostly up to 57.5 µM
How it was run: as §1

SMILES	Potency	activity change, negative = cytotoxicity
COc1cc(OC)c2c(=O)[nH]c(-c3cc(C)c(OCCO)c(C)c3)nc2c1	inactive	
COC(=O)c1ccc2c(c1)[nH]c1ncnc(NCCCN3CCCCC3)c12	inactive	
CN1CCN(c2ccc(Nc3cc(-c4cccc(-n5ccc6cc(C7CC7)cc(F)c6c5=O)c4CO)cn(C)c3=O)nc2)CC1	inactive	
CNc1nc(Nc2ccc(C(=O)N3CCOCC3)cc2OC)nc2[nH]cc(Cl)c12	inactive	
C=C1CCC2[C@](C)(CCC[C@@]2(C)C=O)[C@H]1CC/C(C)=C/CO (some centres not stated)	inactive	
CC1(CO)CC(O)[C@]2(C(=O)O)CCC34CC3(C=CC3[C@]5(C)C(CC[C@]34C)C(C)(CO)[C@@H](O)[C@H](O)[C@@H]5O)C2C1 (some centres not stated)	inactive	
C/C=C(/C)C(=O)O[C@@H]1C[C@@H](OC(=O)CC(C)C)C2(C)C3C(=O)C=C(C)C2C3C1(C)C (some centres not stated)	inactive	
O=C(NCCCN1CCOCC1)c1cnn2c(-c3ccccc3)cc(-c3ccccc3)nc12	inactive	
Cc1cc(OCCCS(C)(=O)=O)cc(C)c1-c1cccc(COc2ccc3c(c2)OCC3CC(=O)O)c1 (configuration not stated)	inactive	
CC1=C(C(=O)OC2CCCCC2)C(c2ccc([N+](=O)[O-])cc2)C2=C(CC(C)(C)CC2=O)N1 (configuration not stated)	inactive	
CCN1CCN(Cc2ccc(C(=O)Nc3ccc(C)c(Oc4ccc5c(c4)CC(=O)N5)c3)cc2C(F)(F)F)CC1	inactive	
O=C(Nc1ccc(N(Cc2ccsc2)C(=O)Cn2nnc3ccccc32)cc1)C1CC1	inactive	
COc1ccc(CCc2nc3cc(-c4c(C)noc4C)ccc3n2CC(C)N2CCOCC2)cc1Cl (configuration not stated)	inactive	
CNc1cccc(CCOc2ccc3c(c2)CN(CC(F)(F)F)C(=O)[C@H](CC(=O)O)C3)n1	501 nM (active)	
CC(C)(O)c1ccn2c(-c3ccc(F)c(-c4ccc(F)cc4C#N)c3)cnc2c1F	inactive	
Cc1[nH]c2ccccc2c1CCNCc1ccc(/C=C/C(=O)NO)cc1	708 nM (active)	
C[C@@H]1O[C@@H](O[C@H]2[C@@H]3C=CO[C@@H](O[C@@H]4O[C@H](CO)[C@@H](O)[C@H](O)[C@H]4O)[C@@H]3[C@@]3(CO)O[C@@H]23)[C@H](O)[C@H](OC(=O)/C=C/c2ccccc2)[C@H]1O	inactive	
C=C1C(=O)OC[C@@H]1C/C=C(\C)CC1CC(C)C(=O)O1 (some centres not stated)	inactive	
COc1ccc(S(=O)(=O)n2cnc3cc(C)c(C)cc32)cc1	inactive	
C[C@@H]1O[C@@H](O[C@H]2CC[C@@]3(C)C(CC[C@]4(C)C3CC=C3[C@@H]5CC(C)(C)CC[C@]5(C(=O)O[C@@H]5O[C@H](CO)[C@@H](O)[C@H](O)[C@H]5O)CC[C@]34C)[C@]2(C)CO)[C@H](O)[C@H](O[C@@H]2O[C@H](CO)[C@@H](O)[C@H](O)[C@H]2O)[C@H]1O (some centres not stated)		-24% [at 11.6 µM] (inactive)
CCCOc1ccc(S(=O)(=O)N2CCN(CCO)CC2)cc1-c1nc2c(CCC)cn(CC)c2c(=O)[nH]1	inactive	
OC(c1ccc(-c2ccc(CN3CCN(Cc4ccncc4)CC3)cc2)c(F)c1)(C(F)(F)F)C(F)(F)F	inactive	
O=C(Nc1ccccc1)N1CCN(c2nc(-c3ccccc3)ns2)CC1	inactive	
Cc1cc(N2CCOCC2)ccc1Nc1nc(NC2CCCCC2)c2[nH]cnc2n1	inactive	
O=C(O)CCc1nccc2c1[nH]c1ccccc12	inactive	
O=c1[nH]c2ccc(C#CCN3CCC(Cc4ccccc4)CC3)cc2[nH]1	inactive	
COC1=CC(=O)O/C1=C(/OC)[C@@H]1O[C@H]1c1ccccc1	inactive	
CCCCC1CCN(CCCN2C(=O)CCc3ccccc32)CC1	inactive	
O=C(NCc1cccs1)c1cc2nc(-c3ccco3)cc(C(F)(F)Cl)n2n1	inactive	
